Experimental data reported in the supplement of paper PMC11732987, “Enantioselective OTUD7B fragment discovery through chemoproteomics screening and high-throughput optimisation” (Communications Chemistry, 2025).

Tests used:
Experiment in all cases: log2 ratio of Biotin-Ahx-Ub-VS probe labelling (fragment/DMSO); higher = less target engagement (more negative = stronger competition), active = hit call of the paper (q ≤ 0.05, log2 ratio ≤ -1)
Conditions in all cases: compound concentration: 200 uM; treatment time: 3 h
USP19 = target: T1, USP19 (UniProt O94966)
T1 sequence (whole entry): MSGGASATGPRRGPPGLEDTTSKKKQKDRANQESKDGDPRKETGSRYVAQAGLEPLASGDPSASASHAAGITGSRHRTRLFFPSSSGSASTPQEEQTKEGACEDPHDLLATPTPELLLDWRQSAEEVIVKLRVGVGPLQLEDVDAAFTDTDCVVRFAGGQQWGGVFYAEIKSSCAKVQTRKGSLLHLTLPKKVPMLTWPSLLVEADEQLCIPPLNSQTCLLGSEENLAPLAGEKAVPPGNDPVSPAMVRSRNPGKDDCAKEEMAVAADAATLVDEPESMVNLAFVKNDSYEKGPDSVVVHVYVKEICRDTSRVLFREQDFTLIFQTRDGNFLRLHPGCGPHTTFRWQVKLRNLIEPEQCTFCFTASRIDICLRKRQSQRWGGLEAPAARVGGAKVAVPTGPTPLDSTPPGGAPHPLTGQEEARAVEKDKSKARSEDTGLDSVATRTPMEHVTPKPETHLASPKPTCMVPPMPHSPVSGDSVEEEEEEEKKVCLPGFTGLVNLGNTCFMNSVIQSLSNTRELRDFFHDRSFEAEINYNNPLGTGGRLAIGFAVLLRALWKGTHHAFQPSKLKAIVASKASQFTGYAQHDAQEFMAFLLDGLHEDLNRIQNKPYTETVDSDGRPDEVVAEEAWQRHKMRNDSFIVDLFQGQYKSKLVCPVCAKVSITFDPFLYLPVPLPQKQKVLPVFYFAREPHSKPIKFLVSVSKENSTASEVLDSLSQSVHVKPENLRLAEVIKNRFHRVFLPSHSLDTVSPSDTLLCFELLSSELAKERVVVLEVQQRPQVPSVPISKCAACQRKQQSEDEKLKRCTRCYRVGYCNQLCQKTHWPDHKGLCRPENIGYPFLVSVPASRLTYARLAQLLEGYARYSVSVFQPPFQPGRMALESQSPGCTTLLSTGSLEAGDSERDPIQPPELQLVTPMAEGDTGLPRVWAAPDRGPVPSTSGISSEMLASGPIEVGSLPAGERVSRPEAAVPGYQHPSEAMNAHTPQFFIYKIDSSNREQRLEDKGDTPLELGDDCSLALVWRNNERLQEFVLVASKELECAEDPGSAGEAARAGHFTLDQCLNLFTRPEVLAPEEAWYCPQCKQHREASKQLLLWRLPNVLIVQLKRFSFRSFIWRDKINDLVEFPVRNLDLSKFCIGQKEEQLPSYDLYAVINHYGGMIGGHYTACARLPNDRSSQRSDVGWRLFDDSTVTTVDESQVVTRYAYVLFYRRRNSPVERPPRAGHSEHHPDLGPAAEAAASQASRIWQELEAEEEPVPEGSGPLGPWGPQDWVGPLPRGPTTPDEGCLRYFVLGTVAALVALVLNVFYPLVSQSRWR
Procedure, shortened: (§1)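 Fragment (200 µM) or vehicle was incubated for 3 h with triplicate HEK293T lysate samples of 495 µg, which were then treated with Biotin-Ahx-Ub-VS at 0.5 µM final for 1 h. Labelled DUBs were enriched on NeutrAvidin, digested with LysC and trypsin, and analysed by diaPASEF LC-MS/MS. Values are average log2 fragment/vehicle ratios from an unpaired t-test on global-median-normalised Spectronaut label-free quantities, using proteins with ≥2 unique peptides.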

USP24 = USP24 (UniProt Q9UPU5)
Chain of USP24 (Q9UPU5 whole entry): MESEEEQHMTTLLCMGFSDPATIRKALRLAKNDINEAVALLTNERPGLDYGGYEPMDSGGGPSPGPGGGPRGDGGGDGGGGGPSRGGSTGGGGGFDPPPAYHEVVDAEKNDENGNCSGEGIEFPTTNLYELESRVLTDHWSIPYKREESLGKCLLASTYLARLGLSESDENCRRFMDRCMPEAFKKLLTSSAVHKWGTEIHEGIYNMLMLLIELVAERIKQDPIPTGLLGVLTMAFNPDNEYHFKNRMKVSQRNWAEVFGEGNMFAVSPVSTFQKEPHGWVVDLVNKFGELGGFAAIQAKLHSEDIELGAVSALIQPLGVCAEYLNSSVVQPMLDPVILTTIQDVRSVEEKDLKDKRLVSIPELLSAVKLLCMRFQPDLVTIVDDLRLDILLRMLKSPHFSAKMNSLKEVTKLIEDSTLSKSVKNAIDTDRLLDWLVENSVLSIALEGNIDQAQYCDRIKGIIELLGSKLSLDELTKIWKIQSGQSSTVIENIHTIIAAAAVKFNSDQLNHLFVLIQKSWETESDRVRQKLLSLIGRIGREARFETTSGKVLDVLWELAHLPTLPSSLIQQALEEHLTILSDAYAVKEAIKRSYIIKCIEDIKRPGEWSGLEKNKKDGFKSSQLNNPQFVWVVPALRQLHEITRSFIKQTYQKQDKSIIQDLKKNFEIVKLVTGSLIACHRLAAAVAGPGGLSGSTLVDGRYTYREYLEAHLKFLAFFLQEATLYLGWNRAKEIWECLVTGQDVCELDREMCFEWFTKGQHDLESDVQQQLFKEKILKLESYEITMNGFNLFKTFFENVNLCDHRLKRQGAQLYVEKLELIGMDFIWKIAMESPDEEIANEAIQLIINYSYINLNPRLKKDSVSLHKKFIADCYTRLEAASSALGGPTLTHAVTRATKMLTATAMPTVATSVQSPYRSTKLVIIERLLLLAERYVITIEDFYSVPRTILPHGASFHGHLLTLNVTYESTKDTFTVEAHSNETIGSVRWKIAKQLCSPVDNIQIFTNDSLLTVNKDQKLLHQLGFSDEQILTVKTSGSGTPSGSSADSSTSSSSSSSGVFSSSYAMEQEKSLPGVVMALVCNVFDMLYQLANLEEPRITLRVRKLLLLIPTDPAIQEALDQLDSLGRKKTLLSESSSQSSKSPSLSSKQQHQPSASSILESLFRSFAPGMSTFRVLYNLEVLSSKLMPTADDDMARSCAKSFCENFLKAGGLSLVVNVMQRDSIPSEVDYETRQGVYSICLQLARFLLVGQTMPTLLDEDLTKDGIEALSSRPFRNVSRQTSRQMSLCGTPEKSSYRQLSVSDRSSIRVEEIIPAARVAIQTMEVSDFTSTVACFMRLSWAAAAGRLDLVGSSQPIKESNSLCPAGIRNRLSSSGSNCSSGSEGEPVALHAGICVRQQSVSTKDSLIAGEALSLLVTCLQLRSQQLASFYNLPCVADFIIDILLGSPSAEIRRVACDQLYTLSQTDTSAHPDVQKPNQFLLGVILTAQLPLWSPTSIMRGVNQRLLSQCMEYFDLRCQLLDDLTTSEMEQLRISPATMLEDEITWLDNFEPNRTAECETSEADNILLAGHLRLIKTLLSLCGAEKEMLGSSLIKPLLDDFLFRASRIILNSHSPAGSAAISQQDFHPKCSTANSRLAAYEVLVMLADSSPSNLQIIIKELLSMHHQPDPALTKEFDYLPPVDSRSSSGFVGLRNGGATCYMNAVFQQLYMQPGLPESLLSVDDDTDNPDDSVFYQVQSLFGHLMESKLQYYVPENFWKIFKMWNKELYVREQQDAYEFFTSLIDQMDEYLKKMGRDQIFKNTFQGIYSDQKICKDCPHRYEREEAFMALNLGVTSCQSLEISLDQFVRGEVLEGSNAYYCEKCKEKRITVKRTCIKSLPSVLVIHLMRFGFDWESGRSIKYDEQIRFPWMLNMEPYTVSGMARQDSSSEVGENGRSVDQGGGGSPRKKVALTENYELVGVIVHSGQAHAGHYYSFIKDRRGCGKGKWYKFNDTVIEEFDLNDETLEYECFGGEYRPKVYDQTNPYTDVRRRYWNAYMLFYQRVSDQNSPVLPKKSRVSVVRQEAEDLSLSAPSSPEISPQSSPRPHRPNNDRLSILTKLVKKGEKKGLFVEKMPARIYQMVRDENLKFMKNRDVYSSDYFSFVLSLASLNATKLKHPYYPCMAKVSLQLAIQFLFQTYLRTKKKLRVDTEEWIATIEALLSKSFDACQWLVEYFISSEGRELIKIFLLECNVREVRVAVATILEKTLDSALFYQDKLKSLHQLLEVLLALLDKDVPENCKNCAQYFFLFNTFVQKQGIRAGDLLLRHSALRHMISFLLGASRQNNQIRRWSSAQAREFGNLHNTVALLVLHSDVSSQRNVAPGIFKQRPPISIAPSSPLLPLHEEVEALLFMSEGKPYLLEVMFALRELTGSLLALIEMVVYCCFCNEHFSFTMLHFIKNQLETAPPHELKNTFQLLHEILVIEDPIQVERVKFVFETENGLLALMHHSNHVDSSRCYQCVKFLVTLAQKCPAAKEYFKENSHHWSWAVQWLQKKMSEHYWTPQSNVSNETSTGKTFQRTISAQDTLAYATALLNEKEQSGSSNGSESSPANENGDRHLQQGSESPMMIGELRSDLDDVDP
Procedure, shortened: as §1

USP25 = target: T2, USP25 (UniProt Q9UHP3)
T2 sequence (whole entry): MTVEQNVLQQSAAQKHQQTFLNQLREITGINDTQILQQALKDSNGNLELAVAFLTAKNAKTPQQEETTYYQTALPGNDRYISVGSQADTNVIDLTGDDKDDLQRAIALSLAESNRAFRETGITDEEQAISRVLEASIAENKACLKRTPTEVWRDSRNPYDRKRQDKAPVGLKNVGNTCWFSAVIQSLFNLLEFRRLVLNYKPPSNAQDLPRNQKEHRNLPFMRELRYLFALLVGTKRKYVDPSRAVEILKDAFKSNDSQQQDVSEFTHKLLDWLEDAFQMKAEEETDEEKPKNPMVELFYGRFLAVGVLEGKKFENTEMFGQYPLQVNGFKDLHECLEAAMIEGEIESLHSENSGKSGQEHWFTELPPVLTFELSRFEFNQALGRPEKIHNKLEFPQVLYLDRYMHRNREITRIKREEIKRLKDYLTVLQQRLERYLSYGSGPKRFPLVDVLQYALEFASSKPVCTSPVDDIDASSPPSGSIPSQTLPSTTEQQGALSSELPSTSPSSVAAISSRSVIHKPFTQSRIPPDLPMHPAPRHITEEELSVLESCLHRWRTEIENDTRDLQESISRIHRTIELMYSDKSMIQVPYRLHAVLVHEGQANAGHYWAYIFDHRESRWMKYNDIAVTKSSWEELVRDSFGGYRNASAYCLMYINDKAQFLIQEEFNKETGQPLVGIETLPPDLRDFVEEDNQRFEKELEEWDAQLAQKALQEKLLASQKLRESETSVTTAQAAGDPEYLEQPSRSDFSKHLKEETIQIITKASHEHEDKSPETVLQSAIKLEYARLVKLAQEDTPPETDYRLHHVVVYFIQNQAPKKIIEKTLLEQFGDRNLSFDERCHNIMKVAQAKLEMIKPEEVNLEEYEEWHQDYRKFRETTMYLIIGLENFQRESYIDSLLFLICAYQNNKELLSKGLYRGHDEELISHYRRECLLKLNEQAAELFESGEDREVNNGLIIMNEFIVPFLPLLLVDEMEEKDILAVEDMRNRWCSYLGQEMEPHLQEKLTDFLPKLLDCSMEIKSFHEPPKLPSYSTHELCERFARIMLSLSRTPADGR
Procedure, shortened: as §1

USP28 = target: T3, USP28 (UniProt Q96RU2)
T3 sequence (whole entry): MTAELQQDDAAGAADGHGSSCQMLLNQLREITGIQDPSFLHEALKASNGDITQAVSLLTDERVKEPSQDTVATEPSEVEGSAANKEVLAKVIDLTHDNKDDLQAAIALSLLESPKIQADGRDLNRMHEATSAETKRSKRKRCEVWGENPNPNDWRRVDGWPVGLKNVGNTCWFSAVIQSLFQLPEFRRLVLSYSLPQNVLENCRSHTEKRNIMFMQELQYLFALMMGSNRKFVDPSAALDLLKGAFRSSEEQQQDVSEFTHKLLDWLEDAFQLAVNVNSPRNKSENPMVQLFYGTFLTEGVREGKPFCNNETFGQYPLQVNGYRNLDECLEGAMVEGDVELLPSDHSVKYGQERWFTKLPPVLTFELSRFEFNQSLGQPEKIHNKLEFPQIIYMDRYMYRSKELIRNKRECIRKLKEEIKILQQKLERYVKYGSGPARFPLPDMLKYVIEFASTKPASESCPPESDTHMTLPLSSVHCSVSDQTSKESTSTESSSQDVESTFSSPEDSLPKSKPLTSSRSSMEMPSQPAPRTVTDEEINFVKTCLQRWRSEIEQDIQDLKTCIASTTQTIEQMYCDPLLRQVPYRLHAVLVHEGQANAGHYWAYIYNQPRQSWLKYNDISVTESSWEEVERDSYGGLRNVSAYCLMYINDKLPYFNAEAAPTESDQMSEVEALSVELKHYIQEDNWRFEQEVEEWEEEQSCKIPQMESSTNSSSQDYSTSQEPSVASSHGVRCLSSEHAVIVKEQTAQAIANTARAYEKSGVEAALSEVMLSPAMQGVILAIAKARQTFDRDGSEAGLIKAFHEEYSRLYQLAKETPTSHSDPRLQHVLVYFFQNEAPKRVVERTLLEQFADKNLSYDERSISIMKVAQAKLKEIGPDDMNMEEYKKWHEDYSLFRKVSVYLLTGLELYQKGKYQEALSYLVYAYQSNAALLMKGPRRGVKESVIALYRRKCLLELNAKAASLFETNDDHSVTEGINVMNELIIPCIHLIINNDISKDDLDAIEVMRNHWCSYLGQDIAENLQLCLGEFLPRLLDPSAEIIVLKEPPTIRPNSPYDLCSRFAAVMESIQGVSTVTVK
Procedure, shortened: as §1

Measured: log2 ratio of Biotin-Ahx-Ub-VS probe labelling

Cc1ccc(CN(C)C(=O)CCl)o1
inactive: USP19 -0.241 | USP24 -0.411 | USP25 -0.156 | USP28 -0.465
